The text below walks through data of PubChem BioAssay (NCATS).

Records with an inconclusive call do not appear. Values without a mark were called inactive. Calls of active or inactive are those of the source. The call rests on the fitted dose curve; in most records, active means well fitted curve in the direction sought with a large enough effect; inconclusive means small, poorly fitted or top-dose-only effect, or another doubt; inactive means no such curve, though single readings can be large; an effect the other way counts as inactive or inconclusive. Peptide text beside a SMILES is read from it. * marks the point of attachment. βNA = c1ccc2cc(N*)ccc2c1; Cbz = O=C(OCc1ccccc1)*

Assay [1] has as its target Cellular tumor antigen p53 (Homo sapiens) (UniProt P04637). Nature of the assay: Primary qHTS for small molecule compounds that upregulate eGFP-tagged delta133p53alpha (in N-terminal) cells. (AID 2060322). Further: nearly all actives have a fitted effect of over 75% in size. Further: potency means the concentration at half of the fitted maximal effect.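 On activation: series mostly up to about 56 µM; 0% = DMSO vehicle and 100% = reference activator.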 The settings on record: NCI-H358 eGFP-delta133p53alpha fluorescence, 24 h; activation: stronger effect = higher value. Put shortly: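 NCI-H358 cells pre-induced 24 h with 10 ng/ml doxycycline to express N-terminal eGFP-delta133p53alpha, then dosed 24 h at 37C without doxycycline; fixed, Hoechst-stained, GFP intensity by laser scanning cytometry, normalized to DMSO (0%) and 57.5 uM 5-azacytidine (100%).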

Assay [2] concerns the target Aldehyde dehydrogenase, mitochondrial (Homo sapiens) (UniProt P05091). Description: qHTS for Inhibitors of the Aldehyde Dehydrogenase Family (ALDH2) Primary screen (AID 2061308).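 Further: plate controls were vehicle for no effect and reference inhibitor for full effect; nearly all actives have a fitted effect of over 55% in size.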 In general terms: In qHTS, concentration-response curves come from the screen itself.
In assay [3] the target is Retinaldehyde dehydrogenase 3 (Homo sapiens) (UniProt P47895). Description: qHTS for Inhibitors of the Aldehyde Dehydrogenase Family (ALDH1A3) Primary screen (AID 2061315).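 Further: plate controls were DMSO vehicle for no effect and reference inhibitor for full effect.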

Sequence of Cellular tumor antigen p53 (Homo sapiens) (P04637 whole entry, looked up): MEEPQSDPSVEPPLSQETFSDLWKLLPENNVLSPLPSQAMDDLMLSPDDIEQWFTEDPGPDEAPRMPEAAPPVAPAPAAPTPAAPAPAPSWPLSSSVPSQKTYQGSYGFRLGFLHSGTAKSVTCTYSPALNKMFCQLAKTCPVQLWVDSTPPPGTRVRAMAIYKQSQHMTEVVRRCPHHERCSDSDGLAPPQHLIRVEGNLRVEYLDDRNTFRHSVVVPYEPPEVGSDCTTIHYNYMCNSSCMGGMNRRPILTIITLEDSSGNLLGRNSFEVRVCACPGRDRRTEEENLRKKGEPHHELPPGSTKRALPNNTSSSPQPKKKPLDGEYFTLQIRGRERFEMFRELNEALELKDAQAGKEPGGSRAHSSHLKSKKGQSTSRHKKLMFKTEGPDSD

Take `Cc1ccc(S(=O)(=O)n2ccc(-c3c(-c4ccc(Cl)cc4)noc3C)n2)cc1`: in assay [1], the activation is -18.8%. Also, the Potency result in assay [2] and in assay [3] was “inactive” throughout.

As for `CC1CCC2(NC1)OC1C(=O)C3C4CCC5CC(O[C@@H]6O[C@H](CO)[C@@H](O)[C@H](O)[C@H]6O[C@@H]6O[C@@H](C)[C@H](O)[C@@H](O)[C@H]6O)CCC5(C)C4CCC3(C)C1C2C` (stereo partly specified), the activation in assay [1] was 10.7%. For the same molecule, the Potency entry in assay [2] and in assay [3] was “inactive” throughout.

With `Cn1nc(C(C)(C)C)cc1C(=O)N[C@@H](Cc1cccc(Cl)c1)C(=O)NCC#N`, the activation in assay [1] was -7%. Also, the Potency entry in assay [2] and in assay [3] was “inactive” each time.

As for `CC(C)CC(NC(=O)OCc1ccccc1)C(=O)NC(CC(C)C)C(=O)NC(CCC(=O)O)C(=O)Nc1ccc2ccccc2c1` (stereo not drawn) (Cbz-Leu-Leu-Glu-βNA; configuration not given here), in assay [1], the activation was -5.67%. In addition, the Potency entry in assay [2] and in assay [3] was “inactive” in each case.

With `Cc1ccc(C)c(NS(=O)(=O)c2cc(C(=O)Nc3ccccc3-c3ccccc3)ccc2C)c1`, the activation in assay [1] is 1.67%. The Potency result in assay [2] and in assay [3] was “inactive” throughout.

As for `COc1ccc(/C=C/C(=O)O[C@H]2[C@H](O[C@H]3[C@@H]4C=CO[C@@H](O[C@@H]5O[C@H](CO)[C@@H](O)[C@H](O)[C@H]5O)[C@@H]4[C@@]4(CO)O[C@@H]34)O[C@@H](C)[C@H](O)[C@H]2OC(C)=O)cc1`, in assay [1], the activation was -0.763%. The Potency result in assay [2] and in assay [3] was “inactive” in each case.

Take `N#Cc1cnc2cnc(NCc3cccnc3)cc2c1Nc1ccc(F)c(Cl)c1`: the Potency in assay [1] is 2.69 µM (active). The Potency entry in assay [2] and in assay [3] was “inactive” each time.

`COC(=O)/C=C/C12COC(C)(C)C1C(O)C(OC(C)=O)C1(C)C2CCC2(C)C(c3ccoc3)OC(=O)C3OC321` (stereo unspecified): the activation in assay [1] was 11.5%. In addition, the Potency entry in assay [2] and in assay [3] was “inactive” throughout.

On to `C=C[C@@](C)(O)CC/C=C(\C)C(=O)O[C@@H]1[C@@H]2O[C@]2(C)[C@H]2[C@H](O[C@@H]3O[C@H](CO)[C@@H](O)[C@H](O)[C@H]3O)OC=C[C@@]12O`, for which the activation in assay [1] was -3.57%. The Potency result in assay [2] and in assay [3] was “inactive” in each case.

Turning to `CC1=C(C(=O)O)/C(=C\CO[C@@H]2O[C@H](CO)[C@@H](O)[C@H](O)[C@H]2O)C(OC(=O)/C=C/c2ccc(O)cc2)C1` (stereo partly specified), the activation in assay [1] is -3.82%. Moreover, the Potency entry in assay [2] and in assay [3] was “inactive” each time.

As for `Cc1cccc(/C=N/Nc2cc(N3CCOCC3)n3nc(-c4ccncc4)cc3n2)c1`, the Potency in assay [1] was 19 µM (active). In addition, the Potency result in assay [2] and in assay [3] was “inactive” throughout.

For `O=C(/C=C/c1ccc(O)cc1)OC[C@H]1O[C@@H](O/C(=C\c2ccccc2)C(=O)O)[C@H](O)[C@@H](O)[C@@H]1O`, in assay [1], the activation is -2.29%. The Potency result in assay [2] and in assay [3] was “inactive” each time.

Take `C[C@@H]1O[C@@H](O[C@H]2[C@@H]3C=CO[C@@H](O[C@@H]4O[C@H](CO)[C@@H](O)[C@H](O)[C@H]4O)[C@@H]3[C@@]3(CO)O[C@@H]23)[C@H](O)[C@H](OC(=O)/C=C/c2ccccc2)[C@H]1O`: in assay [1], the activation was 0.763%. Moreover, the Potency entry in assay [2] and in assay [3] was “inactive” throughout.

In the case of `C=C1CCC2C(C)(C)C(O)CCC2(C)C1CCC(C)CCOC(C)=O` (stereo unspecified), in assay [1], the activation was 5.36%. For the same molecule, the Potency result in assay [2] and in assay [3] was “inactive” throughout.

Take `COC(=O)CCC(=O)OC[C@]1(C)CCC[C@@]2(C)C3CC[C@]4(C)C=CC3(CCC12)C4` (stereo partly specified): the activation in assay [1] is -8.4%. Besides, the Potency entry in assay [2] and in assay [3] was “inactive” throughout.

Regarding `O=C(Nc1ccc(-c2ccncc2)cc1)N[C@H](CO)c1ccccc1`, the activation in assay [1] is -25.9%. Also, the Potency entry in assay [2] and in assay [3] was “inactive” in each case.

With `C=C1CC[C@@]2(OC1)O[C@H]1CC3[C@@H]4CC=C5C[C@H](O[C@H]6OC[C@@H](O)C(O)[C@@H]6O[C@@H]6O[C@@H](C)[C@H](O)[C@@H](O[C@@H]7O[C@H](CO)[C@@H](O)[C@H](O)[C@H]7O)[C@H]6O)C[C@@H](O)[C@]5(C)C4CC[C@]3(C)[C@H]1[C@@H]2C` (stereo partly specified), the activation in assay [1] is -6.25%. The Potency entry in assay [2] and in assay [3] was “inactive” each time.

`Cc1cccc(-c2[nH]ncc2-c2ccnc3ccccc23)n1`: in assay [1], the activation was 8.93%. Also, the Potency entry in assay [2] and in assay [3] was “inactive” each time.

As to `C/C=C(\C)C(=O)OC[C@H]1O[C@H](O[C@H]2O[C@H](CO)[C@@H](OC(=O)/C(C)=C/C)[C@H](O)[C@H]2O[C@@H]2O[C@H](CO)[C@@H](O)[C@H](O)[C@H]2O)[C@H](O[C@@H]2O[C@H](CO)[C@@H](O)[C@H](O)[C@H]2O)[C@@H](O)[C@@H]1O`, the activation in assay [1] was -4.46%. Further, the Potency result in assay [2] and in assay [3] was “inactive” throughout.

On to `C/C=C(\C)C(=O)O[C@H]1[C@@H](O[C@]2(COC(=O)CC(C)C)O[C@H](COC(=O)C(C)C)[C@@H](OC(C)=O)[C@@H]2O)O[C@H](COC(C)=O)[C@@H](O)[C@@H]1O`, for which, in assay [1], the activation is 10.7%. In addition, the Potency result in assay [2] and in assay [3] was “inactive” each time.

Regarding `C=C1CCC2C(C)(C)CCC[C@]2(C)[C@H]1C/C=C(\CO)C(=O)C(=O)O` (stereo partly specified), the activation in assay [1] was -6.87%. The Potency entry in assay [2] and in assay [3] was “inactive” in each case.

For `CC(O)/C=C/C1C(C)C(O[C@@H]2O[C@H](CO)[C@@H](O)[C@H](O)[C@H]2O)C(O)CC1(C)C` (stereo partly specified), in assay [1], the activation was 12.2%. Besides, the Potency result in assay [2] and in assay [3] was “inactive” throughout.
